Source: PubChem BioAssay (NCATS)
Records with an inconclusive call do not appear. Calls of active or inactive are those of the source. Unless noted, calls come from the whole dose curve; as a rule, active = well fitted curve in the direction sought with a large enough effect; inconclusive = small, poorly fitted or top-dose-only effect, or another doubt; inactive = no such curve, though single readings can be large; an effect the other way counts as inactive or inconclusive.

Key:
[1] = molecular target: Lysosomal acid glucosylceramidase (Homo sapiens) (UniProt P04062); experiment: Glucocerebrosidase-p2 (AID 348; in the data active = potency below about 10 µM; note: potency is the fitted concentration of half-maximal effect); details: purified GBA, blue fluorogenic substrate, 40 min
Outline: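 Compounds titrated from 0.6 nM upwards against 0.2 nM enzyme in pH 5.9 citric acid/KH2PO4, taurocholate, tween-20; blue fluorogenic substrate 80 uM, 40 min room temperature, stopped and read Ex 365/Em 440 for AC50.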

[2] = molecular target: Cytochrome P450 1A2 (Homo sapiens) (UniProt P05177); experiment: p450-cyp1a2 (AID 410; calls by dose curve; note: potency is the fitted concentration of half-maximal effect;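 for activity change, negative = inhibition: -100% = full effect of reference inhibitor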); details: recombinant CYP1A2, luciferin-ME demethylation, luminescence; series mostly up to 57 µM
Outline: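 Inhibition was calculated relative to 57 uM furafylline (full inhibition). The reaction used human CYP1A2 at 20nM with Luciferin-ME at its Km, 100uM, driven by an NADPH-regenerating system for 60 min at room temperature.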

[3] = NFAT Signaling Pathway (AID 444; active = well fitted curve in either direction with a large enough effect, not every such curve was filed as active;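 note: carbachol stimulus at about its EC50 of 1 µM final; % is set by controls: 0 for no effect and ±100 for the full control effect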); details: Jurkat NFAT-bla M1, carbachol, beta-lactamase ratio, 5 h; at 7.69 µM (top of the series) unless noted
Outline: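 Jurkat cells with NFAT-driven β-lactamase reporter and co-expressed M1 receptor, stimulated with carbachol (final 1 uM, ~EC50), compound titration, 5 h at 37 °C. CCF4 loaded 1 h at RT; 460/530 nm ratio gave %activity and AC50.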

[4] = molecular target: Glucocorticoid receptor (Homo sapiens) (UniProt P04150); experiment: GR-GFP Redistribution (AID 450;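 active = compounds whose dose series gives a full or clear partial fitted curve of increased nuclear translocation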; note: potency is the fitted concentration of half-maximal effect); details: U2OS GR-GFP nuclear translocation, laser cytometry, 2 h
[5] = molecular target: Glucocorticoid receptor (Homo sapiens) (UniProt P04150); experiment: GR-EFC Redistribution (AID 451; calls by dose curve; note: potency is the fitted concentration of half-maximal effect); details: CHO-K1 GR-EFC translocation, beta-gal luminescence, 2 h
Outline: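 CHO-K1 cells expressing nuclear EA and GR-ED fragments of b-gal; compounds titrated up to 46 uM final, 2 h at 37 C. GR nuclear translocation read as complemented b-gal luminescence after 1 h RT detection.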

[6] = molecular target: Mitogen-activated protein kinase 10 (Mus musculus) (UniProt Q61831); experiment: JNK3 AlphaScreen Assay (AID 530; active = well fitted curve in either direction with a large enough effect, not every such curve was filed as active;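 note: kinase came from lysate of stimulated human HepG2 cells; signal reports phosphorylation of biotinylated GST-cJun 1-79 at Ser73 with 10 µM ATP; % is set by controls: 0 for no effect and ±100 for the full control effect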); details: JNK3 lysate, c-Jun phosphorylation; series mostly up to 57.1 µM
Outline: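 qHTS format: compounds tested as titrations against IL-1beta/TNF-alpha-activated HepG2 lysate JNK3 with biotin-GST-cJun substrate and 10 uM ATP at room temperature. Loss of anti-phospho-cJun AlphaScreen signal indicates inhibition.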

[7] = molecular target: Cytochrome P450 3A4 (Homo sapiens) (UniProt P08684); experiment: qHTS Assay for Inhibitors and Substrates of Cytochrome P450 3A4 (AID 884); details: recombinant CYP3A4, Luciferin-PPXE luminescence; series mostly up to 57.1 µM; note: nearly all actives have a fitted effect of over 50% in size; note: potency is the fitted concentration of half-maximal effect
Outline: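 20 nM human CYP3A4 with 25 uM Luciferin-PPXE (at KM) in 200 mM KPO4, preincubated 10 min with compound; NADPH regeneration started a 60 min RT reaction. Luciferin detected by luminescence, normalized to 57 uM ketoconazole as full inhibition.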

[8] = molecular target: Cytochrome P450 2C19 (Homo sapiens) (UniProt P33261); experiment: qHTS Assay for Inhibitors and Substrates of Cytochrome P450 2C19 (AID 899); details: recombinant CYP2C19, luciferin-H EGE luminescence; series mostly up to 57.1 µM; note: % is set by controls: 0 for no effect and ±100 for the full control effect; nearly all actives have a fitted effect of over 60% in size
Outline: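 Signal comes from luciferase acting on luciferin released by CYP2C19-mediated hydroxylation of Luciferin-H EGE, 10uM (KM). Assay mix: 5nM enzyme, 50mM KPO4; 60 min at 37C with NADPH regeneration. Data normalized against 57uM ketoconazole.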

[9] = qHTS Assay for Identification of Small Molecule Agonists for Hypoxia Response Element Signaling Pathway (AID 914; active = well fitted activation curve with a large enough effect in the signal ratio, with a control signal flat, not every such curve was filed as active; the % refers to the signal ratio; note: potency is the fitted concentration of half-maximal effect); details: ME-180 HRE-bla reporter, beta-lactamase ratio, CoCl2, 17 h; activation: hits give high values
Outline: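 ME-180 cells carrying an HRE-driven beta-lactamase reporter were treated with compounds in a titration series plus an EC50 level of CoCl2 for 17 h at 37 degrees Celsius; CCF4 readout as the 460nm/530nm ratio gave AC50 values.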

[10] = molecular target: Dual specificity protein kinase CLK4 (Homo sapiens) (UniProt Q9HAZ1); experiment: qHTS Assay for Inhibitors of CDC-like Kinase 4 (Kinase-Glo Assay) (AID 1770); details: recombinant Clk4, Kinase-Glo ATP depletion luminescence; series mostly up to 66.7 µM; note: nearly all actives have a fitted effect of over 65% in size; note: potency is the fitted concentration of half-maximal effect
Outline: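 Inhibition was judged from remaining ATP, measured by Ultra-Glo luciferase bioluminescence after Clk4 (25 nM) had acted on RS peptide at 1 uM ATP for 4.5 hours, room temperature.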

[11] = molecular target: Dual specificity protein kinase CLK4 (Homo sapiens) (UniProt Q9HAZ1); experiment: qHTS Assay for Inhibitors of CDC-like Kinase 4 (ADP-Glo Assay) (AID 1771); details: recombinant CLK4, ADP-Glo luminescence; series mostly up to 80 µM; note: nearly all actives have a fitted effect of over 70% in size; note: potency is the fitted concentration of half-maximal effect
Outline: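 Kinase reaction: Clk4 at 25 nM, RS repeat peptide substrate at 100 uM, ATP at 1 uM, 1 hr, room temperature. Product ADP detected as luciferase signal via ADP-Glo.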

[12] = molecular target: Dual specificity protein kinase CLK4 (Homo sapiens) (UniProt Q9HAZ1); experiment: qHTS Assay for Inhibitors of CDC-like Kinase 4 (ADP-FP Assay) (AID 1795); details: Transcreener ADP fluorescence polarization; series mostly up to 50 µM; note: nearly all actives have a fitted effect of over 60% in size; note: potency is the fitted concentration of half-maximal effect
Outline: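 Inhibition of ADP formation by 6.25 nM Clk4 is measured using 1 uM ATP and 100 uM RS repeat peptide over one hour. Produced ADP displaces a fluorescent tracer from antibody, lowering polarization.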

[13] = molecular target: Ubiquitin carboxyl-terminal hydrolase 1 (Homo sapiens) (UniProt O94782); experiment: Inhibitors of USP1/UAF1: Pilot qHTS (AID 504865); details: purified USP1/UAF1, Ub-rhodamine cleavage fluorescence; series mostly up to 54.9 µM;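 note: rhodamine fluorescence freed from ubiquitin-rhodamine substrate followed over time; top concentration of the series differs between compounds; % is set by controls: 0 for no effect and ±100 for the full control effect; nearly all actives have a fitted effect of over 35% in size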
Outline: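 Kinetic fluorescence assay: 1nM USP1/UAF1, 15 min compound preincubation, then 150nM Ub-Rho; 480/540 nm.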

[14] = Primary qHTS for small molecule stabilizers of the endoplasmic reticulum resident proteome: Secreted ER Calcium Modulated Protein (SERCaMP) assay (AID 1508630); details: SH-SY5Y GLuc-SERCaMP (Gaussia luciferase released on ER calcium loss) secretion, thapsigargin, luminescence; series mostly up to 38.4 µM; note: % is set by controls: 0 for no effect and ±100 for the full control effect
Outline: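 GLuc-SERCaMP-expressing SH-SY5Y cells, pretreated 16 h with compound, are challenged with thapsigargin to empty ER calcium stores; after 4 h, coelenterazine is added directly to the medium and luminescence is imaged.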

[15] = molecular target: 3',5'-cyclic-AMP phosphodiesterase 4B (Homo sapiens) (UniProt Q07343); experiment: qHTS Assay for Inhibitors of PDE-IV (AID 607; active = well fitted activation curve with a large enough effect in the main read-out, with a control signal flat, not every such curve was filed as active; note: potency is the fitted concentration of half-maximal effect); details: HEK293 ACTOne CNG channel cells, membrane potential fluorescence; series mostly up to 22.9 µM
Outline: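 HEK293 ACTOne cells with CNG channel (1000/well), endogenous PDE4; membrane potential dye, compounds up to 22.9 uM final. Fluorescence Ex 535/Em 590; RO 20-1724 (100 uM final) as reference.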

[16] = Stat Signaling Pathway (AID 446; active = well fitted curve in either direction with a large enough effect, not every such curve was filed as active;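 note: ME-180 cervical cancer cells given 40 pM IL-6 alongside compound; SIE-controlled beta-lactamase reporter measured as 460/530 nm FRET emission ratio; % is set by controls: 0 for no effect and ±100 for the full control effect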); details: ME-180 SIE beta-lactamase reporter, IL-6 stimulated, 5 h; at 7.69 µM (top of the series) unless noted
Outline: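 ME-180 cells carrying a SIE-driven beta-lactamase reporter are stimulated with 40 pM IL-6 for 5 h at 37C in the presence of compound. The 460/530 nm FRET substrate ratio is read after 2.5 h at RT. Data are normalised to 300 pM IL-6 and to 125 nM JAK inhibitor controls.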

[17] = molecular target: Cytochrome P450 3A4 (Homo sapiens) (UniProt P08684); experiment: qHTS Assay for Activators of Cytochrome P450 3A4 (AID 885); details: recombinant CYP3A4, Luciferin-PPXE luminescence, 60 min; series mostly up to 57.1 µM; note: nearly all actives have a fitted effect of over 65% in size
Outline: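 Human CYP3A4 (20 nM) with Luciferin-PPXE at 25 uM (its KM) in 200 mM KPO4; 10 min compound preincubation, then NADPH regeneration and 60 min reaction at RT. Luciferin read by luminescence; normalized to 57 uM ketoconazole full inhibition.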

[18] = AP1 Signaling Pathway (AID 357; active = well fitted curve in either direction with a large enough effect, not every such curve was filed as active); details: ME-180 (cervical carcinoma) AP-1-bla reporter, EGF-induced, beta-lactamase ratio, 5 h; at 7.69 µM (top of the series) unless noted
Outline: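 In this screen, ME-180 cells in Opti-MEM with 0.5% dialyzed FBS received EC50 EGF and compound titrations for 5 h. AP-1 reporter beta-lactamase was detected via CCF4 ratio, giving AC50 for positive and negative modulators.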

Sequence of 3',5'-cyclic-AMP phosphodiesterase 4B (Homo sapiens) (Q07343 whole entry, looked up): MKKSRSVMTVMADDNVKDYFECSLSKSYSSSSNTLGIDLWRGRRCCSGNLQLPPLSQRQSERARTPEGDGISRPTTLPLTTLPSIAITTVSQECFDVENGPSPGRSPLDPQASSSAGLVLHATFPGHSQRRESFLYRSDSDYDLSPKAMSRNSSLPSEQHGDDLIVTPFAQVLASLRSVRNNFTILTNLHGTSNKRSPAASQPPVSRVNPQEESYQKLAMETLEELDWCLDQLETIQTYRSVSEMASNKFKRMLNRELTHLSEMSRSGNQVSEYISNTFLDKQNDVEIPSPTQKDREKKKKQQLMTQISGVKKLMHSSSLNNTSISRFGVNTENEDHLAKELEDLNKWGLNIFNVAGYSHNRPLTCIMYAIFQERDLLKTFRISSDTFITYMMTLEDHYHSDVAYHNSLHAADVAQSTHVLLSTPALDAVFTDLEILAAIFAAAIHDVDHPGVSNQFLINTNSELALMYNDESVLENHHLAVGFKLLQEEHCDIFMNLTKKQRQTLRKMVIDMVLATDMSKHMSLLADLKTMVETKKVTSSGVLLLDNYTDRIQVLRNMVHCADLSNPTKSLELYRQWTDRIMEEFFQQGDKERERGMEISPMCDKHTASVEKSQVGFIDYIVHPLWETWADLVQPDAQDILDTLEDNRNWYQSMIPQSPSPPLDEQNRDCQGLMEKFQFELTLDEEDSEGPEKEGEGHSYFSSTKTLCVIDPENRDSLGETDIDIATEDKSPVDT
Sequence of Dual specificity protein kinase CLK4 (Homo sapiens) (Q9HAZ1 whole entry, looked up): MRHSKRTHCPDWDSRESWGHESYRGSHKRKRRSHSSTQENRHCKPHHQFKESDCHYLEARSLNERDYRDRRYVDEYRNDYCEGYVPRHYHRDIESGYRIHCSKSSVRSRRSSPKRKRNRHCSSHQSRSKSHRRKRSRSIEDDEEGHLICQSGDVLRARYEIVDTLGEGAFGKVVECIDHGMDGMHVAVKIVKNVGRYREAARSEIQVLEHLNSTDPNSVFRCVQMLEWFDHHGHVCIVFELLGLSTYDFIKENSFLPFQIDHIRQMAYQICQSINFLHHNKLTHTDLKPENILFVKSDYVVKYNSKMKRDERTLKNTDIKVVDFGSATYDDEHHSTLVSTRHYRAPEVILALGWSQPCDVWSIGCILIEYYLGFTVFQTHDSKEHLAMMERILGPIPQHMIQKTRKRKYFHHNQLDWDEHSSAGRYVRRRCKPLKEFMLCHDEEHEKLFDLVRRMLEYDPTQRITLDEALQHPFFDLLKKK
Sequence of Cytochrome P450 1A2 (Homo sapiens) (P05177 whole entry, looked up): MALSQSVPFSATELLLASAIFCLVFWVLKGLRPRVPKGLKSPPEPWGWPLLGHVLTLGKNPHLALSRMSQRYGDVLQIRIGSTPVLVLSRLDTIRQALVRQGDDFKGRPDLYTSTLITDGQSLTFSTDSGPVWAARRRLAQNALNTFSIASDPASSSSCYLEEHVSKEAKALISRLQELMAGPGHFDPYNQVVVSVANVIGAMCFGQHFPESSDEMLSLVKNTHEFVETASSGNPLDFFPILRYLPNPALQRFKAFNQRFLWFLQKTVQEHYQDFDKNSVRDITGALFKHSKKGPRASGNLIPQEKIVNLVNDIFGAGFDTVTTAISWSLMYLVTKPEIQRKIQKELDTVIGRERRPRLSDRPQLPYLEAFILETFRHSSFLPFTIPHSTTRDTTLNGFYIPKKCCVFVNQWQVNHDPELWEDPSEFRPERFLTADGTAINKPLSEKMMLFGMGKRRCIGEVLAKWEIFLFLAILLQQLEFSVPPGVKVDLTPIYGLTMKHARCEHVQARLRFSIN
Sequence of Lysosomal acid glucosylceramidase (Homo sapiens) (P04062 whole entry, looked up): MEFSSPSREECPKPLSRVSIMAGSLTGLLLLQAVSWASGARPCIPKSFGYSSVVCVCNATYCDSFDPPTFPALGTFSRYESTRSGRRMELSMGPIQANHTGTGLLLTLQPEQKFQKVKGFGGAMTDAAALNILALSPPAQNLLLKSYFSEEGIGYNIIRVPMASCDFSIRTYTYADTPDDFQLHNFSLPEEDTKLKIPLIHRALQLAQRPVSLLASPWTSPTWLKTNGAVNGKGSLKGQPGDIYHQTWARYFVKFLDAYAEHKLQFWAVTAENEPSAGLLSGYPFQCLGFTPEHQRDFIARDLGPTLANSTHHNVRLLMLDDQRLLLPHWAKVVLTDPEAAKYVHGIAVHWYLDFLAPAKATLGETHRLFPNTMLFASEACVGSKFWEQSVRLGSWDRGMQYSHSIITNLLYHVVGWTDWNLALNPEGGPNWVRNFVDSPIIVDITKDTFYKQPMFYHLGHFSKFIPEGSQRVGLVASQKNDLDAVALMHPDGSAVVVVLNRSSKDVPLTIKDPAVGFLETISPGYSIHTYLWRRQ
Sequence of Glucocorticoid receptor (Homo sapiens) (P04150 whole entry, looked up, the tested form may be a part): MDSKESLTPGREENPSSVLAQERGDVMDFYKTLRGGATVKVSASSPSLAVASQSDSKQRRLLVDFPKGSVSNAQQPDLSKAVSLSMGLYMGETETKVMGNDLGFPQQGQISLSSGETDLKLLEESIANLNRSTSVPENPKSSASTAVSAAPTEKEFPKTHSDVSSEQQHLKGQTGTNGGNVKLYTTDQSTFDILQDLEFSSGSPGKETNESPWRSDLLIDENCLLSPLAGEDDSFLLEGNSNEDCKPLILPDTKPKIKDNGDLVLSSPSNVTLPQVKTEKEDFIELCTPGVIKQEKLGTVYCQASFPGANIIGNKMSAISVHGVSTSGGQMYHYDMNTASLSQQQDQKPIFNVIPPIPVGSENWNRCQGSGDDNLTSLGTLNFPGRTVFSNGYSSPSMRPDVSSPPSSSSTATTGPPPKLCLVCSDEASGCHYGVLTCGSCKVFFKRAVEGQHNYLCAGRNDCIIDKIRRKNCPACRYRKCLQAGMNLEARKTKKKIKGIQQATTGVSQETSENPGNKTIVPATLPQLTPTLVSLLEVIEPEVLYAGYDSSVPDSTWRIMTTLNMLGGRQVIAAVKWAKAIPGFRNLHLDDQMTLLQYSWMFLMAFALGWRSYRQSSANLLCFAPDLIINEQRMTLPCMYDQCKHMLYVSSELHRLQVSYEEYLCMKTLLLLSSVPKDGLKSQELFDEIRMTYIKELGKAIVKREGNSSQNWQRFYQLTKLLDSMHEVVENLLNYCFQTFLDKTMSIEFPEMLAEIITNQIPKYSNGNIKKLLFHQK
Sequence of Ubiquitin carboxyl-terminal hydrolase 1 (Homo sapiens) (O94782 whole entry, looked up): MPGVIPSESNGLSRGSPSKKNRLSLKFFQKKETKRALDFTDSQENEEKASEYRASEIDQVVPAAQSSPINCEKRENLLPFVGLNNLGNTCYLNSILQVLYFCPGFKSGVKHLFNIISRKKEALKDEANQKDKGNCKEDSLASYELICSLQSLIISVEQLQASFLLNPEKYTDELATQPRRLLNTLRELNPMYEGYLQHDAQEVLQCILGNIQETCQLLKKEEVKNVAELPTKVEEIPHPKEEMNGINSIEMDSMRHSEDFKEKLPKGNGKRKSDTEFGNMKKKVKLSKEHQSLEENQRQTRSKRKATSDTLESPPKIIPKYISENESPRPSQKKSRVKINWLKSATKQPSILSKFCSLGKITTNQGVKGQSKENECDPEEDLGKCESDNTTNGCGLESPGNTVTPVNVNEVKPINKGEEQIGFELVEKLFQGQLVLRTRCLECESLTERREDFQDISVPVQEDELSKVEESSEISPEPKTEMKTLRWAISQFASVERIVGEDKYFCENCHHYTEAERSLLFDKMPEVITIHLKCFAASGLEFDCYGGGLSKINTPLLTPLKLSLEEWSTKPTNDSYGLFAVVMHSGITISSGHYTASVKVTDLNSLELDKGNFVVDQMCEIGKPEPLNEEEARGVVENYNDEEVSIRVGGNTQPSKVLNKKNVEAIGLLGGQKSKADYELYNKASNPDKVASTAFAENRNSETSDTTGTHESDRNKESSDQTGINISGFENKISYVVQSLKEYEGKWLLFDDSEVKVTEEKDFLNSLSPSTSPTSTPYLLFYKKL
Sequence of Cytochrome P450 3A4 (Homo sapiens) (P08684 whole entry, looked up): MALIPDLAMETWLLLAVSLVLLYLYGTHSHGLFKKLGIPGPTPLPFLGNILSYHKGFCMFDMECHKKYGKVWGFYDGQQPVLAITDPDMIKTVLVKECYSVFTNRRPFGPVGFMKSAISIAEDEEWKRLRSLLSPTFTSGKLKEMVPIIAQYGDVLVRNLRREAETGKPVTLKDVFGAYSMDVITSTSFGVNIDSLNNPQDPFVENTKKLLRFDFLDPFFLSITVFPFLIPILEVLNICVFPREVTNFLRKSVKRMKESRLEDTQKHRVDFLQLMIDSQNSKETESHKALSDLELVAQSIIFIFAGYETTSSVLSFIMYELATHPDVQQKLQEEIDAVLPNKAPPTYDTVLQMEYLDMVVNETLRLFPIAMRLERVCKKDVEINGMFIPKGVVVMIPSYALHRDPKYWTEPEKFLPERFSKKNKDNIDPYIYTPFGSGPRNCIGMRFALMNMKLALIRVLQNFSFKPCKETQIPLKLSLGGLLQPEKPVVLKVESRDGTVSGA
Sequence of Cytochrome P450 2C19 (Homo sapiens) (P33261 whole entry, looked up): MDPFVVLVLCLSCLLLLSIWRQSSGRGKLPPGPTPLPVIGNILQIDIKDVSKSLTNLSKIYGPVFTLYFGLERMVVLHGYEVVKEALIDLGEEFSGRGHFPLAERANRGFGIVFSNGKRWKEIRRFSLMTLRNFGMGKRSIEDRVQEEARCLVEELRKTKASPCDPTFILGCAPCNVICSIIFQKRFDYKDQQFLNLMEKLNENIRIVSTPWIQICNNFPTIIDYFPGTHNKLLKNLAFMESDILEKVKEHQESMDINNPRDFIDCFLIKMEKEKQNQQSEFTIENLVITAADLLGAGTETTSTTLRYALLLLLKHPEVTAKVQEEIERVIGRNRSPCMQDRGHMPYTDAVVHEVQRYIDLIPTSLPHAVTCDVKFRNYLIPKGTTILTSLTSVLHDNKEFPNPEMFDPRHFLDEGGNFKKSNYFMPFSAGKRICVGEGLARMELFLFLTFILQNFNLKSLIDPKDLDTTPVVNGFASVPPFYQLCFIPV

CCNc1ncc2nc(-c3ccc(Cl)cc3)c(=O)n(Cc3ccc(F)cc3)c2n1
inactive: Potency [1] > 11.4 µM | activity change, negative = inhibition [3] -1.59% | Potency [4] > 9.22 µM | Potency [5] > 46 µM | Potency [6] | Potency [7] | Potency [8] | Potency [10] | Potency [11] | Potency [12] | Potency [13] | outcome [14]
active: Potency [2] 12.6 µM | Potency [9] 0.1 µM

CN(C)c1ncc2nc(-c3ccc(Cl)cc3)c(=O)n(-c3ccccc3)c2n1
active: Potency [2] 5.01 µM | Potency [15] 1 µM | Potency [9] 2.51 µM
inactive: Potency [1] > 11.4 µM | Potency [4] > 9.22 µM | Potency [5] > 46 µM | Potency [6] | Potency [10] | Potency [11] | Potency [12] | Potency [13] | outcome [14]

CS(=O)(=O)Nc1cccc(-c2ccc3ncnc(NCc4cccs4)c3c2)c1
inactive: Potency [1] > 11.4 µM | activity, negative = inhibition [16] -2.34% | Potency [4] > 46 µM | Potency [5] > 46 µM | Potency [6] | Potency [17] | Potency [13] | outcome [14]
active: Potency [2] 0.0794 µM | Potency [7] 3.16 µM | Potency [10] 7.94 µM | Potency [11] 7.94 µM | Potency [12] 5.01 µM

Cn1cc(-c2nc3cnc(OCc4ccccc4)nc3n(CCC#N)c2=O)c2ccccc21
inactive: Potency [1] > 11.4 µM | activity change, negative = inhibition [18] 3.51% | activity, negative = inhibition [16] 27.1% | Potency [4] > 46 µM | Potency [5] > 46 µM | Potency [6] | Potency [15] | Potency [10] | Potency [11] | Potency [12] | Potency [13] | outcome [14]

FC(F)(F)c1ccccc1-c1nccc(NCCN2CCOCC2)n1
inactive: Potency [1] > 11.4 µM | activity change, negative = inhibition [18] 27.9% | activity, negative = inhibition [16] -13.3% | Potency [4] > 46 µM | Potency [5] > 46 µM | Potency [6] | Potency [15] | Potency [17] | Potency [10] | Potency [11] | Potency [12] | Potency [13] | outcome [14]

CN1CCN(c2ncc3nc(-c4cn(C)c5ccccc45)c(=O)n(CCc4ccccc4)c3n2)CC1
active: Potency [9] 3.16 µM
inactive: Potency [1] > 11.4 µM | Potency [2] | Potency [4] > 9.22 µM | Potency [5] > 46 µM | Potency [6] | Potency [15] | Potency [17] | Potency [10] | Potency [11] | Potency [12] | Potency [13] | outcome [14]

CN(C)c1ncc2nc(-c3ccc(Cl)cc3)c(=O)n(CCC#N)c2n1
inactive: Potency [1] > 11.4 µM | activity change, negative = inhibition [18] 7.51% | activity, negative = inhibition [16] 17.6% | Potency [4] > 9.22 µM | Potency [5] > 46 µM | Potency [6] | Potency [15] | Potency [10] | Potency [11] | Potency [12] | Potency [13] | outcome [14]
